Measured values published in ChEMBL document CHEMBL2218924, “A broad activity screen in support of a chemogenomic map for kinase signalling research and drug discovery” (Biochem J, 2013).

Key:
[1] = target: T1, Ephrin type-B receptor 1 (Homo sapiens) (UniProt P54762); conditions: at 10 µM
T1 sequence (whole entry): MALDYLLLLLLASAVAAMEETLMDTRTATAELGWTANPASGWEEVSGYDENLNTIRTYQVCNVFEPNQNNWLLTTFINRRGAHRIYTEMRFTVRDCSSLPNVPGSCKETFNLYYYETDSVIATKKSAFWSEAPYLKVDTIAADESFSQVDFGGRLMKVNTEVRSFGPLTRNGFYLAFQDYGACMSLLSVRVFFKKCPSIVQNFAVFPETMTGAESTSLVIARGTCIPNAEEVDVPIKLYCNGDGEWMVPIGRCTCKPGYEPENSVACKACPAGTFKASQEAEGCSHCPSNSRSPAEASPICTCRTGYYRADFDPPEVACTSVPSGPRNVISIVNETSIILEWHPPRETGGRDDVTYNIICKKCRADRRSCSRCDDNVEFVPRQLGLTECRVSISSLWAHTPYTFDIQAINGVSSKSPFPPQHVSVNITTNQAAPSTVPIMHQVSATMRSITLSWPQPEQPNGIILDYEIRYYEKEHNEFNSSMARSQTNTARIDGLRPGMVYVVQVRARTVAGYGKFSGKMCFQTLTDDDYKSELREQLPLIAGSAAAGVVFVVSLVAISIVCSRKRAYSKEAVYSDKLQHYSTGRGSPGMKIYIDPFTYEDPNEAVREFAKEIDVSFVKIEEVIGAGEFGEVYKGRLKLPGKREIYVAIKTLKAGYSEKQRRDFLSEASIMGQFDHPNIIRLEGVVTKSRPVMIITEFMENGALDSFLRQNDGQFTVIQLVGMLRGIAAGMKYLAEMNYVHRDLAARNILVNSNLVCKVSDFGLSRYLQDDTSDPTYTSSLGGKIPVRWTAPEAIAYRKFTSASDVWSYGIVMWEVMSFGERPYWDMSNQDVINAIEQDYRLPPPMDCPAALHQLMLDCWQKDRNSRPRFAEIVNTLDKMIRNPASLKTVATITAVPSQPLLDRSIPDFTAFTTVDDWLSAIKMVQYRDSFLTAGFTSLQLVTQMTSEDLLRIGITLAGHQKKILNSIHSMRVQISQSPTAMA

[2] = target: T2, Ephrin type-B receptor 2 (Homo sapiens) (UniProt P29323); conditions: at 1 µM
T2 sequence (whole entry): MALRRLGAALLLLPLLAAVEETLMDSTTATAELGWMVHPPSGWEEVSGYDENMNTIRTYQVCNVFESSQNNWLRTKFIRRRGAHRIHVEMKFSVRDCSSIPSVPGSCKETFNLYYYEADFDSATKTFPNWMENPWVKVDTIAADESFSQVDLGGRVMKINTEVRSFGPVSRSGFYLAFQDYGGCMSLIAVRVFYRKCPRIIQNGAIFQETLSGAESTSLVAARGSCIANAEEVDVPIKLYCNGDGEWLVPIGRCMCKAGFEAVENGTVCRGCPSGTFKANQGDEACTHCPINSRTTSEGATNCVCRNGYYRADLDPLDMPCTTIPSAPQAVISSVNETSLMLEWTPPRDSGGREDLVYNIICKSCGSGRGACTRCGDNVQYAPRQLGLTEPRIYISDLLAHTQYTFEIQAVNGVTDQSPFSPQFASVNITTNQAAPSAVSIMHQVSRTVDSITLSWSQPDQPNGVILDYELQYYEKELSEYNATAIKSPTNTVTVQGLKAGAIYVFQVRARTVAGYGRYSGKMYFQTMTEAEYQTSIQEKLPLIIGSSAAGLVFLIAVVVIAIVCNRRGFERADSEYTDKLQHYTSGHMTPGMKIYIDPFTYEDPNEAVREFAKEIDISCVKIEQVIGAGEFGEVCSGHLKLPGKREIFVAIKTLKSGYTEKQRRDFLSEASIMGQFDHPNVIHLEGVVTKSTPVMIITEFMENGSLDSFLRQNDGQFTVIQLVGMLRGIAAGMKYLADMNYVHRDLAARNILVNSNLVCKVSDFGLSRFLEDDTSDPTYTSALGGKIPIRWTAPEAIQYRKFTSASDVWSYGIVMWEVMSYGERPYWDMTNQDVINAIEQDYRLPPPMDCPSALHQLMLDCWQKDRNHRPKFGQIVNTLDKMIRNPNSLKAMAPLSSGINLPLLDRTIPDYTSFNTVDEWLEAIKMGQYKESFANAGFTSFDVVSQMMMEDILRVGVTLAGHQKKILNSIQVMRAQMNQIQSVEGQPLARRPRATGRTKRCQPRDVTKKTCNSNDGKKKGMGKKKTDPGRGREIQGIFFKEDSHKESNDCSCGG

[3] = target: T2, Ephrin type-B receptor 2 (Homo sapiens); conditions: at 10 µM
[4] = target: T3, Ephrin type-B receptor 3 (Homo sapiens) (UniProt P54753); conditions: at 1 µM
T3 sequence (whole entry): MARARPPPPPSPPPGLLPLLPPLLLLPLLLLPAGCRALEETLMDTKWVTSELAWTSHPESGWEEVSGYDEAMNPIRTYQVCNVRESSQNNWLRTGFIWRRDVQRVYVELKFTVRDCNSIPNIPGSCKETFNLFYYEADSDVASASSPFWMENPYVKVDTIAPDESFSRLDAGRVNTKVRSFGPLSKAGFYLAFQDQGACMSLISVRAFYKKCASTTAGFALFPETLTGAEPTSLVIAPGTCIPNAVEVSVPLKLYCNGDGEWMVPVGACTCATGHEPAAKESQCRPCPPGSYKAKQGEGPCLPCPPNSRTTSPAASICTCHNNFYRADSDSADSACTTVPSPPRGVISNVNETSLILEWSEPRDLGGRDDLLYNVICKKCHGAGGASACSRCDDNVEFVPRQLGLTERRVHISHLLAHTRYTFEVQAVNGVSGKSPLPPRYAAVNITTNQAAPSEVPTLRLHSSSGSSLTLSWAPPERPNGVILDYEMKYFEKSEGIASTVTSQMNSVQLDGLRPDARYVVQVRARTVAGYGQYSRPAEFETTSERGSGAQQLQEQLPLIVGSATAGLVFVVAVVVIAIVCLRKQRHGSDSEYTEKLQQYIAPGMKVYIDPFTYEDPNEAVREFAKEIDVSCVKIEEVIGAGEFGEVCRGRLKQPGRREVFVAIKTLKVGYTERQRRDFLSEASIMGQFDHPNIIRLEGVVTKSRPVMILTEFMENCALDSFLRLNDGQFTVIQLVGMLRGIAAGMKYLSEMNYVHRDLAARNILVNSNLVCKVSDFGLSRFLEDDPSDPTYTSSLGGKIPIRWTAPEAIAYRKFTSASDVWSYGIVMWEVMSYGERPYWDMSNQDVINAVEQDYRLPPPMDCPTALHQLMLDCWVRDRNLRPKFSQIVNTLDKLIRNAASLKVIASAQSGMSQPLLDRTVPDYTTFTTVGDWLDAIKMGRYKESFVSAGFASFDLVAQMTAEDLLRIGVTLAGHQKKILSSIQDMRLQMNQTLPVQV

[5] = target: T3, Ephrin type-B receptor 3 (Homo sapiens); conditions: at 10 µM
[6] = target: T4, Ephrin type-B receptor 4 (Homo sapiens) (UniProt P54760); conditions: at 1 µM
T4 sequence (whole entry): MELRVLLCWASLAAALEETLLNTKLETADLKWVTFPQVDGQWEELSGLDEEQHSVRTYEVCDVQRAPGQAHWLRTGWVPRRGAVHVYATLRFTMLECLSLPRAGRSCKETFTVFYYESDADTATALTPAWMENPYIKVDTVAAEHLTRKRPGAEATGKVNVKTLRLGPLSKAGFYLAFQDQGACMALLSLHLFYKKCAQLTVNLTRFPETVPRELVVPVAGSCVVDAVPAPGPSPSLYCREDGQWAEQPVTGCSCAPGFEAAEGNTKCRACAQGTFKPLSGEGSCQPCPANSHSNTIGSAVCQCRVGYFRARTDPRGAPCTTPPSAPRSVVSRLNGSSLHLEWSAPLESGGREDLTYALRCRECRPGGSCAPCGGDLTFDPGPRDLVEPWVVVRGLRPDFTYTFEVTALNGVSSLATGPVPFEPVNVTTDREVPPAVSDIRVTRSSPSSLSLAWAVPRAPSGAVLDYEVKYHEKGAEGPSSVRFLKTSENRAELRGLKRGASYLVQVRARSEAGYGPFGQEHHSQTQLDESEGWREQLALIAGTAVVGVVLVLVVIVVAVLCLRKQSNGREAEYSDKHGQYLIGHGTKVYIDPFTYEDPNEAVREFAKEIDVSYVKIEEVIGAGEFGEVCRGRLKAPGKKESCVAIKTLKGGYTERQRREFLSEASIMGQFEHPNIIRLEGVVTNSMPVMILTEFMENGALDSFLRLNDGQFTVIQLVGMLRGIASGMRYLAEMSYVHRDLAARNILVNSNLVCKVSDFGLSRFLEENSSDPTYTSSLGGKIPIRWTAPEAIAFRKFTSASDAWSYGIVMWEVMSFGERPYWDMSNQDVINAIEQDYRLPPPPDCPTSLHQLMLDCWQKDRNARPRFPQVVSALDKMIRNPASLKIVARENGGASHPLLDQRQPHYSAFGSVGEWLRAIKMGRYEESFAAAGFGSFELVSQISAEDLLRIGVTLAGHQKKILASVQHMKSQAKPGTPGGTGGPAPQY

[7] = target: T4, Ephrin type-B receptor 4 (Homo sapiens); conditions: at 10 µM
[8] = target: Receptor tyrosine-protein kinase erbB-4 (Homo sapiens) (UniProt Q15303); conditions: at 1 µM
Chain of Receptor tyrosine-protein kinase erbB-4 (Homo sapiens) (Q15303 whole entry): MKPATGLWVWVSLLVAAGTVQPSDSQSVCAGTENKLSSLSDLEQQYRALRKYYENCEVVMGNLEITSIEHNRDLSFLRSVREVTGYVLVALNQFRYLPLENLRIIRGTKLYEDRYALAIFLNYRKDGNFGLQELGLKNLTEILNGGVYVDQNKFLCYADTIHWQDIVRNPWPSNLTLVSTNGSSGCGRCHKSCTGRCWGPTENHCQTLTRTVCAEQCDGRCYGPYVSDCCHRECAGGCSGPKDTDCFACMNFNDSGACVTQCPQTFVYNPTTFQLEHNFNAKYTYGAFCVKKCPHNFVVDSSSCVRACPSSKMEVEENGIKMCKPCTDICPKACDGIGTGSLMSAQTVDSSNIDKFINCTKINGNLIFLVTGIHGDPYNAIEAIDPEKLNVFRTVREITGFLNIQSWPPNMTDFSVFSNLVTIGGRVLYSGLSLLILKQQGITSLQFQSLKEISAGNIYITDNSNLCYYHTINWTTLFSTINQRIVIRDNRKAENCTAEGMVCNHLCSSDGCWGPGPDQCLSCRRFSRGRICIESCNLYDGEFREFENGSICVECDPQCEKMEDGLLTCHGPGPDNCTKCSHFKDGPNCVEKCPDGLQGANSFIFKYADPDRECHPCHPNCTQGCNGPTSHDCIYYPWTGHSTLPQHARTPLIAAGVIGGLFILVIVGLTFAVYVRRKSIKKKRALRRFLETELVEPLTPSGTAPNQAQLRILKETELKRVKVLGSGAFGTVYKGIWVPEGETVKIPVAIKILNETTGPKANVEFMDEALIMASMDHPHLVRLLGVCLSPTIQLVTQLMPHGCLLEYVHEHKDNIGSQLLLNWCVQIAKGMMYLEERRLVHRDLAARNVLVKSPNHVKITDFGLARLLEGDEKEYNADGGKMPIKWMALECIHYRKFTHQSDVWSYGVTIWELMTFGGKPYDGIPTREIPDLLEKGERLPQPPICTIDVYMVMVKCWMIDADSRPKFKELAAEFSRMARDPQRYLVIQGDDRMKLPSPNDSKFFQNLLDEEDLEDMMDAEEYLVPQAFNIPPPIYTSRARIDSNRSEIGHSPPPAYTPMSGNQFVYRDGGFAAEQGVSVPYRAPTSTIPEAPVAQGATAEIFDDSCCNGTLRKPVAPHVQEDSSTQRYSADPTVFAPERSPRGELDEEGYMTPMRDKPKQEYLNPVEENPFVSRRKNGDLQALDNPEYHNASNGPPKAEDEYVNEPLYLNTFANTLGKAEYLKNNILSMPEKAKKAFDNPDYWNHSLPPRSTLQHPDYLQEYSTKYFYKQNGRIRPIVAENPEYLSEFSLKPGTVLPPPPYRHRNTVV

[9] = target: Receptor tyrosine-protein kinase erbB-4 (Homo sapiens) (UniProt Q15303); conditions: at 10 µM
[10] = target: Focal adhesion kinase 1 (Homo sapiens) (UniProt Q05397); conditions: at 1 µM
Chain of Focal adhesion kinase 1 (Homo sapiens) (Q05397 2-1052 limits assumed): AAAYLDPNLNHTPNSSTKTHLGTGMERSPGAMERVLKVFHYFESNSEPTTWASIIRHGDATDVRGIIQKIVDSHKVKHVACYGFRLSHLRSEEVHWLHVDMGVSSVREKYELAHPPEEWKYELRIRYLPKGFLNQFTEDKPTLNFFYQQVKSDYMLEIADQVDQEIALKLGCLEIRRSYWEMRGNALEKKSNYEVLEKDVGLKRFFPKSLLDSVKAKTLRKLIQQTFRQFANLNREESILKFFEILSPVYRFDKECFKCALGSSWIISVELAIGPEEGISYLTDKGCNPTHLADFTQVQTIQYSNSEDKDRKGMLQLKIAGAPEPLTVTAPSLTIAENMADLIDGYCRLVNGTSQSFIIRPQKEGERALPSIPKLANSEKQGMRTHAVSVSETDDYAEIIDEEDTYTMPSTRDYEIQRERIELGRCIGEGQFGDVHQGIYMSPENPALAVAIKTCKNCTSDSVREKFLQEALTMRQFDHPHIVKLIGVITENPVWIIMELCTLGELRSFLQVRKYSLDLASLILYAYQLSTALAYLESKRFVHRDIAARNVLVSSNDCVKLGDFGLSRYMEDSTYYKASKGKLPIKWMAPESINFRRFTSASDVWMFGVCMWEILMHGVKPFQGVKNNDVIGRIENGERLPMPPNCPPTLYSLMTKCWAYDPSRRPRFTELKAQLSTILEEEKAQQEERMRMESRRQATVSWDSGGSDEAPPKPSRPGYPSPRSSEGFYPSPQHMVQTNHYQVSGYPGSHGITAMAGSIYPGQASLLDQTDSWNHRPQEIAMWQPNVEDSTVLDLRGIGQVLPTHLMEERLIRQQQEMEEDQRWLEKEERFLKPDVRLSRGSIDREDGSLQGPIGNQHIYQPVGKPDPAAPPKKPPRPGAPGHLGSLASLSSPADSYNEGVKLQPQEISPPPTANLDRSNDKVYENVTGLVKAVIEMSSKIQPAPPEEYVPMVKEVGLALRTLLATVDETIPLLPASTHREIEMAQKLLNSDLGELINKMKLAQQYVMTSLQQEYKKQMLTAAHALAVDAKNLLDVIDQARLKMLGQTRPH

## CC(C)(C)c1cc(C=C(C#N)C#N)cc(Br)c1O
[1]
  residual activity: 96%
[2]
  residual activity: 116%
[3]
  residual activity: 121%
[4]
  residual activity: 96% (inactive)
[5]
  residual activity: 121%
[6]
  residual activity: 102%
[7]
  residual activity: 110%
[8]
  residual activity: 114%
[9]
  residual activity: 132%
[10]
  residual activity: 149%
